Consider 5 compounds from PubChem BioAssay AID360 (National Center for Advancing Translational Sciences (NCATS), 2006).

The campaign covered roughly 48,000 compounds. About 550 (1.1%) were called active. About 4% were inconclusive and are not listed. Cut-off read from the data, not from the text of the source: active = potency below about 15 µM; inconclusive = mostly about 16 µM to 33 µM; inactive = weaker than that. This excerpt belongs to a sample that is enriched for actives.
Potency is the fitted concentration of half-maximal effect.

Lysosomal acid glucosylceramidase (Homo sapiens), sequence (P04062 whole entry, looked up): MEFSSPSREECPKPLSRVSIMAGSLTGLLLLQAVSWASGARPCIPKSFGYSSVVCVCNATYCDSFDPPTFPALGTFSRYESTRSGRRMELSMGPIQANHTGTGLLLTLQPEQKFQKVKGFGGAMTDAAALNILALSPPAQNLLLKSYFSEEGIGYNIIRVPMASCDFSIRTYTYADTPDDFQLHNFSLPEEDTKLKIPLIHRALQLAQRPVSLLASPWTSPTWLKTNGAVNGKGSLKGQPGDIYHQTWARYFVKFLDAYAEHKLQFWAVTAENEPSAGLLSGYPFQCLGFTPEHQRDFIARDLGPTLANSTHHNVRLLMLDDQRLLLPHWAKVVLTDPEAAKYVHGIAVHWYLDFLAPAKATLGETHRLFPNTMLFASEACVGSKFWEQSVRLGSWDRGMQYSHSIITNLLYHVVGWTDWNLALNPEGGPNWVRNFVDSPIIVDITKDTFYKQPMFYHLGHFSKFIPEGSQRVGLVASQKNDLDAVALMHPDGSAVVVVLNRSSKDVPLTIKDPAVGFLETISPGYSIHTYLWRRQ

The assay addresses Lysosomal acid glucosylceramidase (Homo sapiens) (UniProt P04062). The experiment in a line: Glucocerebrosidase.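 Note: the screen sought inhibitors.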 The following applies: purified enzyme, resorufin glucoside fluorescence (screen aimed at inhibitors), 20 min. From the text:
NCGC Assay Overview: Beta-glucocerebrosidase catalyzes the hydrolysis of beta-glucocerebroside to glucose and ceramide. The inherited deficiency of beta-glucocerebrosidase results in Gaucher disease, which is characterized by a wide variety of symptoms including hepatosplenomegaly, anemia, thrombocytopenia, bony lesions and bone marrow infiltration with characteristic storage cells, known as Gaucher cells. There are also forms of the disorder affecting the central nervous system. Patients with the same genotypes can manifest with diverse clinical presentations and it is believed that improper folding and trafficking of beta-glucocerbrosidase may contribute to the phenotypes observed. Low molecular weight molecules, acting as chaperones, may potentially restore trafficking of misfolded beta-glucocerebrosidase from the endoplasmic reticulum to the lysosomes, thereby enhancing functional lysosomal beta-glucocerebrosidase activity. Using normal beta-glucocerebrosidase, an assay was developed to screen for small molecule inhibitors that could potentially act as molecular chaperones on the mutant forms [developed with NIH investigator Dr. Ellen Sidransky's laboratory]. Two pro-fluorescent substrates were chosen for two screens against a small molecule library. One beta-glucocerebrosidase assay used Resorufin beta-D-Glucopyranoside (Marker Gene Technology Inc.), generating a red fluorescent product. The second assay used Fluorescein di-beta-D-Glucopyranoside, generating a blue fluorescent product. […] The IC50 values of Conduritol B Epoxide, a known glucocerebrosidase inhibitor, were determined to be 87.5 uM and 117 uM, respectively. The use of two difference pro-fluorescent substrates in the screens helped to eliminate false positives. All compounds were screened in a titration series resulting in AC50s (e.g., IC50s or EC50s).
NCGC Assay Protocol Summary: Both enzyme and substrate were diluted in buffer composed of 50mM citric acid/KH2PO4, 10mM sodium taurocholate and 0.01% tween-20 at pH 5.9. The final concentration of the enzyme was 0.2 nM in both assays. The compound library was titrated in 7 to 15 concentrations for the primary screens with a final concentration ranging from 0.6 nM to 50 uM. This particular assay protocol is for the "red" substrate, and it was performed in 1536-well plate format as follows: Red fluorescence substrate assay: 2 uL enzyme 23 nL compound 1 uL substrate (final concentration of 30 uM) Incubate at room temperature (RT) for 20 minutes Read the plate in Viewlux plate reader (Ex=548(7) and Em=600(10)).
As for `CC(=O)c1c(O)n(C2CCCCCC2)c(=O)[nH]c1=O`, the Potency is > 76.9 µM (inactive).

For the compound `CC(C)c1ccc(O)c(CN2CCN(c3ccccc3)CC2)c1`, the Potency is 10.2 µM (active).

Consider `O=C(c1cc(-c2ccncc2)nc2ccccc12)N1CCC2(CC1)OCCO2`, for which the Potency was > 76.9 µM (inactive).

In the case of `CC(=NCC1CCCO1)c1c(O)n(-c2ccccc2)c(=O)[nH]c1=O` (stereo not given), the Potency was > 76.9 µM (inactive).

For the compound `Fc1ccc(N2CCN(Cc3ccc4c(c3)OCO4)CC2)cc1`, the Potency was > 76.9 µM (inactive).
